# Source: PMC10954555
# What was measured:
# [1] = target: Small ribosomal subunit protein uS14 (UniProt P62273); test: other; cross-linking mass spectrometry; other
# [2] = target: DNA-directed RNA polymerase II subunit RPB9 (UniProt P36954); test: other; affinity purification or IP with mass spectrometry; other
# [3] = target: DNA-directed RNA polymerase II subunit RPB2 (UniProt P30876); test: other; affinity purification or IP with mass spectrometry; cross-linking mass spectrometry; other
# [4] = target: High mobility group nucleosome-binding domain-containing protein 3 (UniProt Q15651); test: other; cross-linking mass spectrometry; other
# [5] = target: Retinoblastoma-binding protein 5 (UniProt Q15291); test: other; cross-linking mass spectrometry; other
# [6] = target: Replication factor C subunit 5 (UniProt P40937); test: other; cross-linking mass spectrometry; other
# [7] = target: RNA polymerase-associated protein LEO1 (UniProt Q8WVC0); test: other; cross-linking mass spectrometry; other
# [8] = target: Large ribosomal subunit protein eL34 (UniProt P49207); test: other; cross-linking mass spectrometry; other
# [9] = target: Large ribosomal subunit protein eL8 (UniProt P62424); test: other; cross-linking mass spectrometry; other
# [10] = target: Large ribosomal subunit protein uL2 (UniProt P62917); test: other; cross-linking mass spectrometry; other
# [11] = target: Large ribosomal subunit protein eL6 (UniProt Q02878); test: other; cross-linking mass spectrometry; other
# [12] = target: Ubiquitin-ribosomal protein eS31 fusion protein (UniProt P62979); test: other; cross-linking mass spectrometry; other
# RNA-binding protein 8A = RNA-binding protein 8A (UniProt Q9Y5S9); test: other; cross-linking mass spectrometry; other
# [13] = target: Small ribosomal subunit protein eS6 (UniProt P62753); test: other; cross-linking mass spectrometry; other
# [14] = target: RNA polymerase II-associated factor 1 homolog (UniProt Q8N7H5); test: other; cross-linking mass spectrometry; other
# [15] = target: Bromodomain-containing protein 3 (UniProt Q15059); test: other; cross-linking mass spectrometry; other
# [16] = target: Small ribosomal subunit protein uS7 (UniProt P46782); test: other; cross-linking mass spectrometry; other
# Actin, cytoplasmic 2 = Actin, cytoplasmic 2 (UniProt P63261); test: other; cross-linking mass spectrometry; other
# [17] = target: Large ribosomal subunit protein uL5 (UniProt P62913); test: cross-linking mass spectrometry; other
# [18] = target: DNA-directed RNA polymerase II subunit RPB3 (UniProt P19387); test: other; cross-linking mass spectrometry; other
# [19] = target: DNA-directed RNA polymerase II subunit RPB1 (UniProt P24928); test: other; affinity purification or IP with mass spectrometry; other
# [20] = target: Actin, alpha skeletal muscle (UniProt P68133); test: cross-link between two proteins; cross-linking mass spectrometry; other
# Replication factor C subunit 5, sequence (P40937 whole entry): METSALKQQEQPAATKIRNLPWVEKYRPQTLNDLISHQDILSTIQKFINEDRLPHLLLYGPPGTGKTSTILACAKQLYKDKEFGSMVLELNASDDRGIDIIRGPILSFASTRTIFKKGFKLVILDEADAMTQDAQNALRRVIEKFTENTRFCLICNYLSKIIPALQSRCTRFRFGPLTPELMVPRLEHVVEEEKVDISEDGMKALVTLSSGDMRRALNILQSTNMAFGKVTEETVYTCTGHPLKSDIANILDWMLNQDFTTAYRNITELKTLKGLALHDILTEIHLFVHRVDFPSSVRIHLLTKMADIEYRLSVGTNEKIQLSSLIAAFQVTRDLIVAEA
# Histone-lysine N-methyltransferase 2A, Q03164, sequence (Q03164 whole entry): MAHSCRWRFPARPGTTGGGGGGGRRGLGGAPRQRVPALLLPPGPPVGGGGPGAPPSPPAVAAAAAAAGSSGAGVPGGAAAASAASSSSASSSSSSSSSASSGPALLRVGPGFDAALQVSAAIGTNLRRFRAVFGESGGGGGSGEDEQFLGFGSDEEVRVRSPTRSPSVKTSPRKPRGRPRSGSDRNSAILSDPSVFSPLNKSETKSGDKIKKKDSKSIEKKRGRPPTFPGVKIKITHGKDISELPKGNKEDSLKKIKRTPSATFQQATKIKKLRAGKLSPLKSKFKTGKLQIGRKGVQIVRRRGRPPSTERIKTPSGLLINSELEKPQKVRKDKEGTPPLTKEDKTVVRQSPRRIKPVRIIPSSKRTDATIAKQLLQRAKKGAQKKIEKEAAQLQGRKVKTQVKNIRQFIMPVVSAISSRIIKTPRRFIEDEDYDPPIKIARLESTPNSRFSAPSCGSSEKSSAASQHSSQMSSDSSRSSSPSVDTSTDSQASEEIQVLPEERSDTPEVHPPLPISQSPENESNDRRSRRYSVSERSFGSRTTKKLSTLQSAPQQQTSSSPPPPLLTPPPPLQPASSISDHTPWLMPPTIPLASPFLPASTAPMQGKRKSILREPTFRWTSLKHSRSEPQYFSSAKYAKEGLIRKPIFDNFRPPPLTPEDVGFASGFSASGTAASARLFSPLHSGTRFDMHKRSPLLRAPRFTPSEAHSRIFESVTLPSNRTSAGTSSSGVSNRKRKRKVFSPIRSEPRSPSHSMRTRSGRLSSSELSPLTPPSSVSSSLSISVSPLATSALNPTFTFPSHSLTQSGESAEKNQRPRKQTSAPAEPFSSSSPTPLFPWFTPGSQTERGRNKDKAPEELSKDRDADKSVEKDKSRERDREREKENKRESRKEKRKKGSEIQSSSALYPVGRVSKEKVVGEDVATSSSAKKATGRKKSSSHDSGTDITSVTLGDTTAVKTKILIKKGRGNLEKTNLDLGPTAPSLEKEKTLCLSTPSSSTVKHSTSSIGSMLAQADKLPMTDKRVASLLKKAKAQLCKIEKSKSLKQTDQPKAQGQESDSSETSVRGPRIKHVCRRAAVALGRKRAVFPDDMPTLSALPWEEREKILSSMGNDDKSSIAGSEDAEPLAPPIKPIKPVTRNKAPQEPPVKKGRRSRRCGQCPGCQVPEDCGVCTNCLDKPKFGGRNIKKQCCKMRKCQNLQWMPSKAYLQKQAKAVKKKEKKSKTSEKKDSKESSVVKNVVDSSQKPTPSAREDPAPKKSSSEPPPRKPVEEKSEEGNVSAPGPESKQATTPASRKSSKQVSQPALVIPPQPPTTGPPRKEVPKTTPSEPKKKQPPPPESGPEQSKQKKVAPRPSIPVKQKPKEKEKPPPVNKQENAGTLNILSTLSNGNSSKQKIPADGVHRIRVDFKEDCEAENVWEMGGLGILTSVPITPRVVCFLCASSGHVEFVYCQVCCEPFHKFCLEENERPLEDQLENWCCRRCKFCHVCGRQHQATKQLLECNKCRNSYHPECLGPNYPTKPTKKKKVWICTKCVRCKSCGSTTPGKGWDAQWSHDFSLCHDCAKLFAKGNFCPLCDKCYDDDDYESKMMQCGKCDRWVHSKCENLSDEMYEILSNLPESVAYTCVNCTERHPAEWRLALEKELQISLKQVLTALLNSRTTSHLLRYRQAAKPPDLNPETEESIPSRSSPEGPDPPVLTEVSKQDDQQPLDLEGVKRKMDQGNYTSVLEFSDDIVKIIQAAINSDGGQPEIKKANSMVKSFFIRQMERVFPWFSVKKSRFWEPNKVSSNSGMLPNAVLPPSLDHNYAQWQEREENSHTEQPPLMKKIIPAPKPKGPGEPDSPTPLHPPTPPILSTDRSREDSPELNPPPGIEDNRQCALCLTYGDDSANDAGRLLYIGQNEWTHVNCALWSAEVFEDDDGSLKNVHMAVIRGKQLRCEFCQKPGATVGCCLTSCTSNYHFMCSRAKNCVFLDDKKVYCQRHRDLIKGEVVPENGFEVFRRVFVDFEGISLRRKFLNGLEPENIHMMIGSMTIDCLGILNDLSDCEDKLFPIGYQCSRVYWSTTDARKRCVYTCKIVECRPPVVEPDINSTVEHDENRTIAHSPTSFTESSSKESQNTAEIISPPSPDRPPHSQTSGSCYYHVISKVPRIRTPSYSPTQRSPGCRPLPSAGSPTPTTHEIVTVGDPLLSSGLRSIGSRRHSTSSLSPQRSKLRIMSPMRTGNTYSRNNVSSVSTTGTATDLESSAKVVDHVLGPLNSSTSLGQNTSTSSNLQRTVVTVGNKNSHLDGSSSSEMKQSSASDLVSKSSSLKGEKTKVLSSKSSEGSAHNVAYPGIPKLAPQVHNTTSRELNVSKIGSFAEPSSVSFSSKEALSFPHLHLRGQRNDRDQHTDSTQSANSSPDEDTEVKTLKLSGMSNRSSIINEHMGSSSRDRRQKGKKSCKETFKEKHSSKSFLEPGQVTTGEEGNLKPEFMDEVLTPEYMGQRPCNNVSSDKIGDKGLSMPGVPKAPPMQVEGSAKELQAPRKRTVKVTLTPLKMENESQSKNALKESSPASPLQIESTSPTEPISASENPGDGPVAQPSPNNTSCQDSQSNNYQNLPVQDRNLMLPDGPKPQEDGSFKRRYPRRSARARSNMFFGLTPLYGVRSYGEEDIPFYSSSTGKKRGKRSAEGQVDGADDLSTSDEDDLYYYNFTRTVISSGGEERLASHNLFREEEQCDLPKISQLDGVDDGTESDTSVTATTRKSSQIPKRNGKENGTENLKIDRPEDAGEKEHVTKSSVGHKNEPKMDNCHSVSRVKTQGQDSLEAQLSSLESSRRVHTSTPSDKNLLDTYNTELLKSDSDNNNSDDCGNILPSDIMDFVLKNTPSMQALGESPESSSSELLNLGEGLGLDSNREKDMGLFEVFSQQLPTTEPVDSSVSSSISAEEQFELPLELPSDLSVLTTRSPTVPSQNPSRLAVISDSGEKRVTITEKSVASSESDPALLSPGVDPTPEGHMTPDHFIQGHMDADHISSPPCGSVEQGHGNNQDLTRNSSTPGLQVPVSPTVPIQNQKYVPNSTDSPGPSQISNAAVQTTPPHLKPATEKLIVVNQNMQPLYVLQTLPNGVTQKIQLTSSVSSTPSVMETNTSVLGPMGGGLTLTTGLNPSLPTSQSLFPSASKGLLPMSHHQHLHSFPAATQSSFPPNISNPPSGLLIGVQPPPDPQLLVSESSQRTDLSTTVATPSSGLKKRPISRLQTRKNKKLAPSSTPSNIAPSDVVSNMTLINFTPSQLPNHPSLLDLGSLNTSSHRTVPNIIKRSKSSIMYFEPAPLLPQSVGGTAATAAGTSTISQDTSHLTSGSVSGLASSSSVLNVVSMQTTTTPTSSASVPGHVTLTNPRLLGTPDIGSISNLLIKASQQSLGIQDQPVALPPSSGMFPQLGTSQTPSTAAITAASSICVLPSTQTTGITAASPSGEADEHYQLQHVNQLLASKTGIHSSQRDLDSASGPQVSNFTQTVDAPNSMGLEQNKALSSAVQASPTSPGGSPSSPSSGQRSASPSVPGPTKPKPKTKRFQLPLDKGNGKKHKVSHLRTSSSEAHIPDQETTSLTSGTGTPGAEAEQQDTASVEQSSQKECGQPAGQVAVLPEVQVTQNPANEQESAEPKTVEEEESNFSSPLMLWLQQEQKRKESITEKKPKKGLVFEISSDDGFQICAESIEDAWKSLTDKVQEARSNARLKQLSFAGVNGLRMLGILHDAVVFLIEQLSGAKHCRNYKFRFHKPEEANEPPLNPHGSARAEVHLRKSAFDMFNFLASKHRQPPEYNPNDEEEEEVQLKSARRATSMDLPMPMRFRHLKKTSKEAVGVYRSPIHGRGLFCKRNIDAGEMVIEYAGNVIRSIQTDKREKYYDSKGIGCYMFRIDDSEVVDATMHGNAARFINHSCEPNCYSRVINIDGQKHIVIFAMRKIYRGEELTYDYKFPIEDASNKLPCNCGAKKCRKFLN
# Replication factor C subunit 4, P35249, sequence (P35249 whole entry): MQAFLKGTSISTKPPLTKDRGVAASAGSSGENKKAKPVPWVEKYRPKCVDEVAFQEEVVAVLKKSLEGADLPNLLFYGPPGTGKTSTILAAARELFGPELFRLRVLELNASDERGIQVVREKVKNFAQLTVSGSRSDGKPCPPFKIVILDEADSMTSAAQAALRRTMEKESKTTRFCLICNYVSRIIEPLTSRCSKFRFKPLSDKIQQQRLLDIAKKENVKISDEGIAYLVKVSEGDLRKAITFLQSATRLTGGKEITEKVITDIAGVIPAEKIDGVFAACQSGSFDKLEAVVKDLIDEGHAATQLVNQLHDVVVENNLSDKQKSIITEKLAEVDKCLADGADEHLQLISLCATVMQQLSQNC
substance,measurement,setting,value
"Small ribosomal subunit protein uS10, P60866",listed as a hit,[1],yes
"DNA-directed RNA polymerase II subunit RPB1, P24928",listed as a hit,[2],yes
same,listed as a hit,[3],yes
"Non-histone chromosomal protein HMG-17, P05204",listed as a hit,[4],yes
"Histone-lysine N-methyltransferase 2A, Q03164",listed as a hit,[5],yes
"Replication factor C subunit 4, P35249",listed as a hit,[6],yes
"RNA polymerase II-associated factor 1 homolog, Q8N7H5",listed as a hit,[7],yes
"Large ribosomal subunit protein uL4, P36578",listed as a hit,[8],yes
same,listed as a hit,[9],yes
same,listed as a hit,[10],yes
"Large ribosomal subunit protein eL32, P62910",listed as a hit,[11],yes
"Small ribosomal subunit protein uS7, P46782",listed as a hit,[12],yes
"Eukaryotic initiation factor 4A-III, P38919",listed as a hit,RNA-binding protein 8A,yes
"Small ribosomal subunit protein uS17, P62280",listed as a hit,[13],yes
"Parafibromin, Q6P1J9",listed as a hit,[14],yes
same,listed as a hit,[7],yes
"Bromodomain-containing protein 4, O60885",listed as a hit,[15],yes
"Small ribosomal subunit protein eS1, P61247",listed as a hit,[12],yes
"Small ribosomal subunit protein eS19, P39019",listed as a hit,[16],yes
"RNA polymerase-associated protein CTR9 homolog, Q6PD62",listed as a hit,[14],yes
same,listed as a hit,[7],yes
"Actin, cytoplasmic 1, P60709",listed as a hit,"Actin, cytoplasmic 2",yes
"Large ribosomal subunit protein uL1, P62906",listed as a hit,[17],yes
"DNA-directed RNA polymerase II subunit RPB4, O15514",listed as a hit,[18],yes
same,listed as a hit,[19],yes
"Actin, cytoplasmic 2, P63261",listed as a hit,[20],yes
